PubChem BioAssay (NCI)
This is part of a sample that, as a whole, favours compounds with a hit. Of some 83,000 tested, about 20% had one in any assay.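 Step 1: grow cells in 96-well plates. Step 2: add test compound at a single concentration. Step 3: incubate 48 h. Step 4: record percent growth.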 The source made the active and inactive calls. The calls were made as follows: active = growth percent below 10; inactive = the rest.

Experiments:
Test in all cases: NCI-60 one-dose screen, 48 h (100 = growth as untreated, 0 = no growth, -100 = all killed)
Settings in all cases: 10 µM unless noted
[1] = test system: SK-MEL-2 melanoma
[2] = test system: EKVX NSCLC
[3] = test system: UO-31 renal
[4] = test system: TK-10 renal
[5] = test system: ACHN renal
[6] = test system: CAKI-1 renal
[7] = test system: CCRF-CEM leukemia
[8] = test system: MOLT-4 leukemia
[9] = test system: SR leukemia
[10] = test system: RPMI-8226 leukemia
[11] = test system: OVCAR-8 ovarian
[12] = test system: OVCAR-5 ovarian
[13] = test system: OVCAR-4 ovarian
[14] = test system: IGROV1 ovarian
[15] = test system: OVCAR-3 ovarian
[16] = test system: HS 578T breast
[17] = test system: NCI/ADR-RES ovarian
[18] = test system: A498 renal
[19] = test system: SN12C renal
[20] = test system: SK-OV-3 ovarian

Measured: growth

O=C1NC(=S)S/C1=C\N1N=C(c2ccc(Cl)cc2)CC1c1ccc(F)cc1 (stereo not drawn)
inactive: [1] 95.5% | [2] 76% | [3] 60.1% | [4] 101% | [5] 87.2% | [6] 85.4% | [7] 65.5% | [8] 45.1% | [9] 46.9% | [10] 69.7% | [11] 81.3% | [12] 94.7% | [13] 91.4% | [14] 96.2% | [15] 86.4% | [16] 84.8% | [17] 87%

Cn1cc(-c2ccc3ncc(-c4ccc(CC(=O)Nc5cc(C(C)(C)C)nn5C)cc4)cc3c2)cn1
inactive: [2] 27.1% [30 µM] | [4] 40.6% [30 µM] | [18] 11.4% [30 µM] | [9] 11.6% [30 µM] | [12] 46.2% [30 µM] | [16] 27.8% [30 µM]
active: [1] -9.17% [30 µM] | [3] 7.45% [30 µM] | [6] 5.68% [30 µM] | [7] -15.4% [30 µM] | [8] -22.1% [30 µM] | [11] 3.22% [30 µM] | [13] -21.8% [30 µM] | [14] 7.76% [30 µM] | [15] 7.38% [30 µM] | [17] -8.5% [30 µM]

Fc1ccc(Nc2nc(Nc3ccc(-c4nc5ccccc5[nH]4)cc3)c3cn[nH]c3n2)cc1
active: [9] -21.1% | [10] 1.66%
inactive: [1] 92.8% | [2] 72.4% | [3] 79.8% | [4] 99.5% | [5] 78.9% | [6] 89.7% | [7] 31.9% | [8] 21.6% | [11] 56.8% | [12] 106% | [13] 81.8% | [14] 81.6% | [15] 20.3% | [16] 93.5% | [17] 67.5%

O=C(NC(=S)Nc1ccc(-c2nc3ccccc3[nH]2)cc1)c1ccc2ccccc2c1
inactive: [1] 98.2% | [2] 58.2% | [6] 24.5% | [7] 49.6% | [8] 59% | [11] 28.8% | [12] 56.5% | [14] 52.2% | [16] 11.3% | [17] 28.8%
active: [3] -84.4% | [4] -16.5% | [5] -0.473% | [9] 5.49% | [10] -6.21% | [13] -18.7% | [15] -45.2%

CNCCNc1nc2ccccc2c2c(=O)c3cc(F)ccc3oc12
inactive: [1] 100% | [2] 71.9% | [3] 37.7% | [4] 80.2% | [5] 24% | [6] 45% | [7] 52.4% | [8] 10.7% | [9] 22.7% | [10] 47.8% | [11] 47% | [12] 80.4% | [13] 54.8% | [14] 49.6% | [15] 69.3% | [16] 70.6% | [17] 47.8%

CO[C@H]1/C=C/O[C@@]2(C)Oc3c(C)c(O)c4c(c3C2=O)C(=O)C(/C=N/N(c2ccccc2)c2ccccc2)=C(NC(=O)/C(C)=C\C=C\[C@H](C)[C@H](O)[C@@H](C)[C@@H](O)[C@@H](C)[C@H](OC(C)=O)[C@@H]1C)C4=O
inactive: [20] 12.2%
active: [1] -60.8% | [19] -49.2% | [3] -19.3% | [4] -1.72% | [5] -33% | [6] -4.42% | [18] -5.29% | [7] 1.62% | [8] 3.36% | [9] -13% | [10] -19.1% | [11] 7.09% | [12] -43.7% | [13] 9.98% | [14] -16.3% | [15] -83% | [16] -0.488% | [17] 6.55%

CCOC(=O)C1C(=O)C=C(c2cnccn2)CC1c1ccc(OC)c(OC)c1 (stereo not drawn)
inactive: [1] 86.4% | [2] 101% | [3] 87.4% | [4] 87.8% | [18] 119% | [7] 82.2% | [8] 73.2% | [9] 89.6% | [10] 90% | [11] 92.3% | [12] 103% | [13] 109% | [20] 82.2% | [14] 105% | [15] 106% | [16] 99.8% | [17] 98.2%

C=CC(=O)N[C@@H](Cc1ccc(-c2cc(Cl)cc(Cl)c2)cc1)[C@@H](O)[C@H](O)C(=O)O
inactive: [1] 97% | [2] 93% | [3] 84% | [4] 99.3% | [5] 100% | [6] 91.6% | [7] 105% | [8] 93.3% | [9] 92.8% | [10] 105% | [11] 85.9% | [12] 86.8% | [13] 99.9% | [20] 91.6% | [14] 105% | [15] 114% | [16] 92.9% | [17] 95.6%

COc1ccc(-n2ncn(CCCCCCn3cnn(-c4ccc(OC)cc4)c3=O)c2=O)cc1
inactive: [1] 89.5% | [2] 85.8% | [3] 72.5% | [5] 87.5% | [6] 87.4% | [18] 101% | [7] 87.8% | [10] 78.3% | [11] 95.2% | [12] 101% | [13] 84.5% | [20] 99.5% | [14] 90.6% | [15] 98.4% | [16] 93.9% | [17] 89%

COc1ccc(NC(=O)c2cccc(-c3cc(=O)c4c(O)c(OC)c(OC)cc4o3)c2)cc1
inactive: [1] 83.4% | [19] 84.3% | [3] 93.4% | [4] 105% | [5] 83.6% | [6] 93.6% | [18] 83.8% | [7] 84% | [8] 103% | [9] 80.8% | [10] 92.5% | [11] 80.6% | [12] 97.5% | [13] 97.5% | [14] 95.1% | [15] 50.6% | [16] 56.1% | [17] 85.3%

COc1ccc(C2CC(c3ccccc3)=NN2c2nc(C)c(C(C)=O)s2)cc1 (stereo not drawn)
inactive: [1] 98.4% | [2] 94.6% | [3] 77.4% | [4] 110% | [5] 95.5% | [6] 86.6% | [7] 96.3% | [9] 97.7% | [10] 99% | [11] 101% | [12] 105% | [13] 97.1% | [14] 103% | [15] 98.5% | [16] 93.3% | [17] 102%

N=c1ccn2c(n1)OC1C(O)C(CO)OC12 (stereo not drawn)
inactive: [1] 46.5% | [2] 85.5% | [4] 51.3% | [8] 108% | [9] 181% | [11] 28.8% | [12] 71.2% | [13] 52.4% | [20] 47% | [14] 12.6% | [15] 67.1% | [16] 85.2% | [17] 31.8%
active: [3] -3.93% | [5] -15.9% | [6] -14.4%

COc1ccc(C(=O)/C=C/c2cc3c(c(OC)c2)OCC(=O)N3)cc1
active: [7] 7.77% | [8] 6.17% | [10] 5.42% | [15] 2.27%
inactive: [1] 110% | [19] 48.7% | [3] 62.2% | [4] 116% | [5] 46.3% | [6] 20.8% | [18] 94.3% | [9] 20.4% | [11] 44.8% | [12] 45.7% | [13] 53.7% | [20] 103% | [14] 80% | [16] 42.3% | [17] 36.7%

CCCCCCCSc1ccc(C(=O)O)cc1
inactive: [1] 103% | [19] 93.2% | [3] 84% | [4] 105% | [5] 94.6% | [6] 103% | [18] 97.5% | [7] 91.5% | [8] 106% | [9] 104% | [10] 92.1% | [11] 95.7% | [12] 110% | [13] 93.9% | [20] 102% | [14] 101% | [15] 118% | [16] 128% | [17] 109%

COC(=O)c1ccc2oc(NC(=O)c3ccc(N4CCOCC4)c([N+](=O)[O-])c3)nc2c1
inactive: [1] 99.5% | [2] 96.6% | [3] 75.4% | [4] 115% | [5] 94.1% | [6] 85.9% | [18] 98.5% | [7] 90.3% | [10] 93.3% | [11] 99% | [12] 92.8% | [13] 91% | [20] 89.8% | [14] 99.9% | [15] 107% | [16] 96.9% | [17] 103%

Fc1ccc(Nc2nc3nonc3nc2Nc2ccc(F)cc2)cc1
active: [1] -26.2% | [3] -6.75% | [4] -4.95% | [5] -15.9% | [6] -8.48% | [18] -41.1% | [8] -8.01% | [9] 7.15% | [10] 6.64% | [11] 8.53% | [12] -16.7% | [13] 5.75% | [20] 3.75% | [15] 1.97% | [16] -1.86% | [17] 3.98%
inactive: [19] 12% | [7] 17.1% | [14] 32.6%
